PubChem BioAssay (NCI)
The panel holds about 83,000 compounds, 20% with a hit somewhere; the sample as a whole holds those more often.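 The endpoint reported here, percent growth, reads 100 for growth as untreated, 0 for no net growth and -100 for all cells dead.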 Activity calls are given as the source filed them. The calls were made as follows: active = growth percent below 10; inactive = the rest.

Assays:
Assay in all cases: NCI-60 one-dose screen, 48 h (100 = growth as untreated, 0 = no growth, -100 = all killed)
Conditions in all cases: 10 µM unless noted
DU-145 prostate = system: DU-145 prostate
K-562 leukemia = system: K-562 leukemia
MALME-3M melanoma = system: MALME-3M melanoma
MDA-MB-231 breast = system: MDA-MB-231 breast
RXF 393 renal = system: RXF 393 renal
SF-268 CNS = system: SF-268 CNS
SF-539 CNS = system: SF-539 CNS
UACC-257 melanoma = system: UACC-257 melanoma
HCT-15 colon = system: HCT-15 colon
HT29 colon = system: HT29 colon
SNB-75 CNS = system: SNB-75 CNS
U251 CNS = system: U251 CNS
PC-3 prostate = system: PC-3 prostate
SK-MEL-5 melanoma = system: SK-MEL-5 melanoma
UACC-62 melanoma = system: UACC-62 melanoma
LOX IMVI melanoma = system: LOX IMVI melanoma
SK-MEL-28 melanoma = system: SK-MEL-28 melanoma
SF-295 CNS = system: SF-295 CNS
SNB-19 CNS = system: SNB-19 CNS
M14 melanoma = system: M14 melanoma

Measured: growth

CCOCC(O)(c1ccc(Cl)cc1)c1ccc(Cl)cc1
inactive: DU-145 prostate 96.1% | K-562 leukemia 88.1% | MALME-3M melanoma 103% | MDA-MB-231 breast 100% | RXF 393 renal 117% | SF-268 CNS 97.4% | SF-539 CNS 104% | UACC-257 melanoma 94.1% | HCT-15 colon 88.6% | HT29 colon 81.4% | SNB-75 CNS 103% | U251 CNS 95.9% | PC-3 prostate 88.8% | SK-MEL-5 melanoma 96.1% | UACC-62 melanoma 87% | LOX IMVI melanoma 94.8% | SK-MEL-28 melanoma 108%

NS(=O)(=O)c1ccc(N2N=C(c3ccc(Br)cc3)CC2c2cn(-c3ccccc3)nc2-c2ccc(Cl)cc2)cc1 (stereo unspecified)
inactive: DU-145 prostate 94.7% | K-562 leukemia 63% | MDA-MB-231 breast 99% | RXF 393 renal 88.9% | SF-268 CNS 84.7% | SF-295 CNS 92.7% | SF-539 CNS 104% | UACC-257 melanoma 96.7% | HCT-15 colon 78.7% | HT29 colon 76.6% | SNB-75 CNS 92.4% | SNB-19 CNS 96% | U251 CNS 86.9% | PC-3 prostate 73.3% | SK-MEL-5 melanoma 99.7% | UACC-62 melanoma 82.5% | LOX IMVI melanoma 88% | SK-MEL-28 melanoma 108%

CCc1ccc2c(c1)N(CCO)C1=C(C(=O)OC1)C2c1cccc(Cl)c1 (stereo unspecified)
inactive: DU-145 prostate 11.3% | K-562 leukemia 13.3% | MDA-MB-231 breast 30.8% | RXF 393 renal 10.1% | SF-268 CNS 44.9% | UACC-257 melanoma 62.2% | HCT-15 colon 15.9% | SNB-75 CNS 18.9% | SNB-19 CNS 36.4% | U251 CNS 18.1% | PC-3 prostate 28.8% | SK-MEL-5 melanoma 32.1% | UACC-62 melanoma 21.8% | LOX IMVI melanoma 44.3% | SK-MEL-28 melanoma 50.3%
active: SF-295 CNS -15.6% | SF-539 CNS -12.6% | M14 melanoma 4.38% | HT29 colon 4.49%

Oc1ccc(-c2cnc(-c3ccccc3)[nH]2)c(O)c1
inactive: DU-145 prostate 157% | K-562 leukemia 94.7% | MALME-3M melanoma 76.5% | MDA-MB-231 breast 92.1% | SF-268 CNS 100% | SF-539 CNS 107% | M14 melanoma 119% | HCT-15 colon 107% | HT29 colon 120% | SNB-75 CNS 94.2% | SNB-19 CNS 98% | U251 CNS 110% | PC-3 prostate 100% | SK-MEL-5 melanoma 105% | UACC-62 melanoma 85.6% | LOX IMVI melanoma 105% | SK-MEL-28 melanoma 105%
active: UACC-257 melanoma -22.6%

NC(=Nc1ccccc1)SCCCSC(N)=Nc1ccccc1
inactive: DU-145 prostate 95.7% | K-562 leukemia 75% | MDA-MB-231 breast 79.5% | RXF 393 renal 99.5% | SF-268 CNS 95.6% | SF-539 CNS 93.6% | UACC-257 melanoma 108% | M14 melanoma 95.6% | HCT-15 colon 82.4% | HT29 colon 93.9% | SNB-75 CNS 78.4% | SNB-19 CNS 95.8% | U251 CNS 95.6% | PC-3 prostate 74.7% | SK-MEL-5 melanoma 85.5% | UACC-62 melanoma 73.4% | LOX IMVI melanoma 86.7% | SK-MEL-28 melanoma 106%

O=C(Nc1ccccc1)C(CCCCN1C(=O)c2ccccc2C1=O)N1C(=O)c2ccccc2C1=O (stereo unspecified)
inactive: DU-145 prostate 95.4% | K-562 leukemia 82.8% | MDA-MB-231 breast 109% | RXF 393 renal 110% | SF-268 CNS 99.8% | SF-295 CNS 101% | SF-539 CNS 111% | UACC-257 melanoma 106% | M14 melanoma 105% | HCT-15 colon 102% | HT29 colon 107% | SNB-75 CNS 88.5% | SNB-19 CNS 101% | U251 CNS 102% | PC-3 prostate 98.5% | SK-MEL-5 melanoma 101% | UACC-62 melanoma 98.9% | LOX IMVI melanoma 101% | SK-MEL-28 melanoma 107%

COC(=O)c1cc2oc(/C=N/NC(=O)c3cc4oc(-c5cccc(C(F)(F)F)c5)cc4[nH]3)cc2n1Cc1ccccc1
inactive: DU-145 prostate 111% | K-562 leukemia 91.3% | MDA-MB-231 breast 104% | SF-268 CNS 84.8% | SF-539 CNS 92.4% | M14 melanoma 121% | HCT-15 colon 98.1% | HT29 colon 104% | SNB-75 CNS 84.4% | SNB-19 CNS 112% | U251 CNS 101% | PC-3 prostate 90.3% | SK-MEL-5 melanoma 108% | UACC-62 melanoma 83.4% | LOX IMVI melanoma 97.6% | SK-MEL-28 melanoma 113%
active: MALME-3M melanoma 6.57% | UACC-257 melanoma -29.3%

COc1ccc(/C=C2\CCCC3=C2N=C2SC(C)=NN2C3c2ccc(OC)c(OC)c2)cc1OC (stereo unspecified)
active: SF-539 CNS 6.88% | HT29 colon 4.84% | LOX IMVI melanoma 1.41%
inactive: DU-145 prostate 16.1% | K-562 leukemia 14.5% | MDA-MB-231 breast 28.6% | RXF 393 renal 40.4% | SF-268 CNS 39% | SF-295 CNS 25.3% | UACC-257 melanoma 51.9% | M14 melanoma 19.8% | HCT-15 colon 28.3% | SNB-75 CNS 27.7% | SNB-19 CNS 45% | U251 CNS 15.5% | PC-3 prostate 40% | SK-MEL-5 melanoma 24.2% | UACC-62 melanoma 34.6% | SK-MEL-28 melanoma 58.9%

Cc1ccccc1CNc1ncnc2[nH]ncc12
inactive: DU-145 prostate 103% | K-562 leukemia 46.8% | MALME-3M melanoma 114% | MDA-MB-231 breast 106% | SF-268 CNS 95.4% | SF-295 CNS 84.3% | SF-539 CNS 97.6% | UACC-257 melanoma 107% | M14 melanoma 103% | HCT-15 colon 108% | HT29 colon 103% | SNB-75 CNS 94.8% | U251 CNS 99.8% | PC-3 prostate 311% | SK-MEL-5 melanoma 106% | UACC-62 melanoma 97.8% | LOX IMVI melanoma 95% | SK-MEL-28 melanoma 136%

Cc1cc(O)ccc1C1=NN(c2ccc(S(N)(=O)=O)cc2)C(=O)CC1
inactive: DU-145 prostate 89.9% | K-562 leukemia 15.7% | MALME-3M melanoma 45.3% | MDA-MB-231 breast 73.8% | SF-268 CNS 68.5% | SF-295 CNS 30.4% | SF-539 CNS 45.1% | UACC-257 melanoma 59.7% | M14 melanoma 29.7% | HCT-15 colon 35.2% | HT29 colon 11.2% | SNB-75 CNS 63% | SNB-19 CNS 82.3% | U251 CNS 53% | PC-3 prostate 50.7% | SK-MEL-5 melanoma 25.2% | UACC-62 melanoma 27.2% | LOX IMVI melanoma 63% | SK-MEL-28 melanoma 58%

CCCCn1c(-c2ccc(F)cc2)nc2cc(OC)c(OC)cc2c1=O
active: UACC-257 melanoma -32.2%
inactive: DU-145 prostate 111% | K-562 leukemia 85.5% | MALME-3M melanoma 71.8% | MDA-MB-231 breast 87.1% | SF-268 CNS 101% | SF-539 CNS 101% | HCT-15 colon 105% | HT29 colon 107% | SNB-75 CNS 98.8% | SNB-19 CNS 97.6% | U251 CNS 105% | PC-3 prostate 102% | SK-MEL-5 melanoma 89.8% | UACC-62 melanoma 81.8% | LOX IMVI melanoma 98.3% | SK-MEL-28 melanoma 97.5%

Cn1c(=O)c2[nH]c(Cc3ccc4c(c3)OCO4)nc2n(C)c1=O
inactive: DU-145 prostate 115% | K-562 leukemia 108% | MALME-3M melanoma 126% | MDA-MB-231 breast 123% | RXF 393 renal 108% | SF-295 CNS 104% | SF-539 CNS 94.8% | UACC-257 melanoma 111% | M14 melanoma 107% | HCT-15 colon 93.8% | HT29 colon 120% | SNB-75 CNS 95.3% | SNB-19 CNS 101% | U251 CNS 110% | PC-3 prostate 86.1% | SK-MEL-5 melanoma 108% | UACC-62 melanoma 98% | LOX IMVI melanoma 99.5% | SK-MEL-28 melanoma 106%

Fc1ccc(-c2nnc(N3CCOCC3)c3ccccc23)cc1
inactive: DU-145 prostate 104% | K-562 leukemia 99% | MALME-3M melanoma 82.9% | MDA-MB-231 breast 107% | SF-268 CNS 103% | SF-539 CNS 99.2% | UACC-257 melanoma 94.7% | M14 melanoma 93.9% | HCT-15 colon 99.1% | HT29 colon 111% | SNB-75 CNS 101% | SNB-19 CNS 88.8% | U251 CNS 108% | PC-3 prostate 95.8% | SK-MEL-5 melanoma 96.9% | UACC-62 melanoma 96.1% | LOX IMVI melanoma 104% | SK-MEL-28 melanoma 106%

CN=C1C=C/C(=N/N=c2/ccn(O)cc2C)C=C1C
inactive: DU-145 prostate 104% | K-562 leukemia 115% | MDA-MB-231 breast 86.4% | RXF 393 renal 96.8% | SF-268 CNS 102% | SF-539 CNS 90.2% | UACC-257 melanoma 98.5% | M14 melanoma 101% | HCT-15 colon 97.2% | HT29 colon 99.5% | SNB-75 CNS 84.4% | SNB-19 CNS 101% | U251 CNS 102% | PC-3 prostate 95.2% | SK-MEL-5 melanoma 97.8% | UACC-62 melanoma 89% | LOX IMVI melanoma 95.4% | SK-MEL-28 melanoma 120%

CCNS(=O)(=O)c1ccc(C)cc1
inactive: DU-145 prostate 96.5% | K-562 leukemia 105% | MALME-3M melanoma 104% | MDA-MB-231 breast 113% | RXF 393 renal 113% | SF-295 CNS 104% | SF-539 CNS 102% | UACC-257 melanoma 107% | M14 melanoma 106% | HCT-15 colon 98.5% | HT29 colon 117% | SNB-75 CNS 85.2% | SNB-19 CNS 103% | U251 CNS 105% | PC-3 prostate 95.7% | SK-MEL-5 melanoma 140% | UACC-62 melanoma 106% | LOX IMVI melanoma 100% | SK-MEL-28 melanoma 115%

CCOc1c(C#N)c2c(N)ncnc2n1C1OC(CO)C(O)C1O (stereo unspecified)
inactive: MALME-3M melanoma 59.2% | MDA-MB-231 breast 87.1% | SF-268 CNS 25.2% | SF-295 CNS 71.3% | SF-539 CNS 62.5% | UACC-257 melanoma 83.5% | HCT-15 colon 23.1% | HT29 colon 22.6% | SNB-75 CNS 62.4% | SNB-19 CNS 72.7% | U251 CNS 35.4% | PC-3 prostate 16.2% | SK-MEL-5 melanoma 79% | UACC-62 melanoma 49.8% | LOX IMVI melanoma 18.9% | SK-MEL-28 melanoma 20.4%
active: DU-145 prostate -10.5% | K-562 leukemia 0.169%

Cc1cccc(C(=O)O)n1
inactive: DU-145 prostate 116% | K-562 leukemia 102% | MALME-3M melanoma 111% | MDA-MB-231 breast 120% | SF-268 CNS 107% | SF-295 CNS 98% | SF-539 CNS 99.7% | UACC-257 melanoma 105% | M14 melanoma 108% | HCT-15 colon 99.4% | HT29 colon 112% | SNB-75 CNS 103% | SNB-19 CNS 97.6% | U251 CNS 105% | PC-3 prostate 117% | SK-MEL-5 melanoma 98.3% | UACC-62 melanoma 101% | LOX IMVI melanoma 101% | SK-MEL-28 melanoma 123%
